Reference: PubChem BioAssay (NCI)
The panel holds about 83,000 compounds, 20% with a hit somewhere; the sample as a whole holds those more often.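 Cells were grown in 96-well plates and exposed to the test compound at a single concentration for 48 hours; results are reported as percent growth, with values below 10 considered active.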 Calls of active or inactive are those of the source.

Tests used:
Experiment in all cases: NCI-60 one-dose screen, 48 h (100 = growth as untreated, 0 = no growth, -100 = all killed)
SK-MEL-2 melanoma = details: 10 µM unless noted
EKVX NSCLC = details: 10 µM
SN12C renal = details: 10 µM unless noted
UO-31 renal = details: 10 µM unless noted
TK-10 renal = details: 10 µM unless noted
ACHN renal = details: 10 µM unless noted
CAKI-1 renal = details: 10 µM unless noted
A498 renal = details: 10 µM unless noted
CCRF-CEM leukemia = details: 10 µM
MOLT-4 leukemia = details: 10 µM unless noted

Measured: growth

CCOc1nc(-c2ccccc2)cc2c(O)c(C(=O)N/N=C/c3ccccc3O)[nH]c(=O)c12
inactive: SK-MEL-2 melanoma 61.3% | EKVX NSCLC 97.3% | SN12C renal 115% | UO-31 renal 73.5% | TK-10 renal 140% | ACHN renal 107% | CAKI-1 renal 101% | A498 renal 102% | CCRF-CEM leukemia 69.4% | MOLT-4 leukemia 17.1%

CC1C(=O)CCCC1=O
inactive: SK-MEL-2 melanoma 99% | EKVX NSCLC 110% | SN12C renal 95.6% | UO-31 renal 86.7% | TK-10 renal 102% | ACHN renal 104% | CAKI-1 renal 100% | A498 renal 138% | CCRF-CEM leukemia 92.1% | MOLT-4 leukemia 95.1%

O=C1/C(=C/c2ccc(Cl)cc2)CCC/C1=C\c1ccc(Cl)cc1
inactive: SK-MEL-2 melanoma 117% | EKVX NSCLC 89.2% | SN12C renal 92% | UO-31 renal 74.1% | TK-10 renal 123% | ACHN renal 95% | CAKI-1 renal 89.4% | A498 renal 105% | CCRF-CEM leukemia 78.1% | MOLT-4 leukemia 80.2%

CCCCN(CCCC)CC(O)CN(CC)CC (centres undefined)
inactive: SK-MEL-2 melanoma 91.5% | EKVX NSCLC 107% | SN12C renal 96.4% | UO-31 renal 72.8% | TK-10 renal 92.7% | ACHN renal 102% | CAKI-1 renal 93.8% | A498 renal 111% | CCRF-CEM leukemia 104% | MOLT-4 leukemia 96%

CC(C)(C)c1ccc([I+]c2ccc(C(C)(C)C)cc2)cc1
active: SK-MEL-2 melanoma -2.7% | SN12C renal 3.97% | A498 renal -2.59% | CCRF-CEM leukemia 9.22%
inactive: EKVX NSCLC 15.6% | UO-31 renal 62.8% | TK-10 renal 23.5% | ACHN renal 47.3% | CAKI-1 renal 87.6% | MOLT-4 leukemia 12.1%

COc1cc2ncnc(-n3ncc4cc(NC(=O)Nc5ccc(Cl)c(Cl)c5)ccc43)c2cc1OC
active: SK-MEL-2 melanoma -26.6% | EKVX NSCLC -16.1% | SN12C renal 3.99% | UO-31 renal -17.2% | TK-10 renal -14.1% | ACHN renal -61.6% | CAKI-1 renal 8.96% | A498 renal -22.7% | MOLT-4 leukemia 9.19%
inactive: CCRF-CEM leukemia 22.3%

CCCCCCCCCCCCCCCCCC1=NCCN1CCNC(C)=O
inactive: SK-MEL-2 melanoma 111% | EKVX NSCLC 80% | SN12C renal 104% | UO-31 renal 83.2% | TK-10 renal 103% | ACHN renal 91.4% | CAKI-1 renal 87.6% | A498 renal 78.4% | CCRF-CEM leukemia 40.3% | MOLT-4 leukemia 62.6%

Oc1ccccc1/C=N/N=C\c1ccccc1Cl
inactive: SK-MEL-2 melanoma 102% | EKVX NSCLC 75.9% | SN12C renal 92.6% | UO-31 renal 40.5% | TK-10 renal 132% | ACHN renal 95.8% | CAKI-1 renal 86.8% | A498 renal 141% | MOLT-4 leukemia 61.3%
active: CCRF-CEM leukemia 1.42%

COc1ccc(CNCCCN2C(=O)c3ccc4c5c(ccc(c35)C2=O)C(=O)N(CCCNCc2ccc(OC)c(OC)c2OC)C4=O)c(OC)c1OC
active: SK-MEL-2 melanoma -88.4% | EKVX NSCLC -77.2% | SN12C renal -90.8% | UO-31 renal -91.5% | TK-10 renal -84.7% | ACHN renal -90.3% | CAKI-1 renal -52.5% | CCRF-CEM leukemia -34% | MOLT-4 leukemia -43.9%

CCOC(=O)NC1=NCC(C)(C)S1
inactive: SK-MEL-2 melanoma 102% | EKVX NSCLC 98.2% | SN12C renal 93.8% | UO-31 renal 86.9% | TK-10 renal 98.4% | ACHN renal 107% | CAKI-1 renal 99.7% | A498 renal 68.4% | CCRF-CEM leukemia 98.4% | MOLT-4 leukemia 83.8%

CC(=O)Nc1nc(C)c(C(=O)NNS(=O)(=O)c2ccccc2)s1
active: SK-MEL-2 melanoma 2.86%
inactive: EKVX NSCLC 113% | SN12C renal 105% | UO-31 renal 91.8% | TK-10 renal 161% | ACHN renal 115% | CAKI-1 renal 121% | A498 renal 121% | CCRF-CEM leukemia 114% | MOLT-4 leukemia 117%

NC(=O)CC(NC(=O)COc1ccc(Cl)cc1Cl)C(=O)O (centres undefined)
inactive: SK-MEL-2 melanoma 104% | EKVX NSCLC 111% | SN12C renal 101% | UO-31 renal 95.6% | TK-10 renal 103% | ACHN renal 109% | CAKI-1 renal 101% | A498 renal 88% | CCRF-CEM leukemia 105% | MOLT-4 leukemia 104%

O=C(N/N=C\c1ccc(Cl)cc1)C(=O)N/N=C\c1ccc(Cl)cc1
inactive: SK-MEL-2 melanoma 98.4% | EKVX NSCLC 102% | SN12C renal 90.8% | UO-31 renal 78.3% | TK-10 renal 105% | ACHN renal 96.8% | CAKI-1 renal 94.6% | A498 renal 101% | CCRF-CEM leukemia 90.7% | MOLT-4 leukemia 98.1%

Clc1ccc(N/N=C(\c2ccccc2)c2ccccn2)nc1
active: UO-31 renal 2.2% | ACHN renal 8.31% | CAKI-1 renal 6.96% | A498 renal -14.2% | CCRF-CEM leukemia 1.1% | MOLT-4 leukemia 2.34%
inactive: SK-MEL-2 melanoma 36.4% | EKVX NSCLC 15.2% | SN12C renal 15.7% | TK-10 renal 52.1%
